What was measured:
[1] = target: T1, cGMP-dependent protein kinase 1 (Homo sapiens) (UniProt Q13976); conditions: at 1 µM
T1 sequence (whole entry): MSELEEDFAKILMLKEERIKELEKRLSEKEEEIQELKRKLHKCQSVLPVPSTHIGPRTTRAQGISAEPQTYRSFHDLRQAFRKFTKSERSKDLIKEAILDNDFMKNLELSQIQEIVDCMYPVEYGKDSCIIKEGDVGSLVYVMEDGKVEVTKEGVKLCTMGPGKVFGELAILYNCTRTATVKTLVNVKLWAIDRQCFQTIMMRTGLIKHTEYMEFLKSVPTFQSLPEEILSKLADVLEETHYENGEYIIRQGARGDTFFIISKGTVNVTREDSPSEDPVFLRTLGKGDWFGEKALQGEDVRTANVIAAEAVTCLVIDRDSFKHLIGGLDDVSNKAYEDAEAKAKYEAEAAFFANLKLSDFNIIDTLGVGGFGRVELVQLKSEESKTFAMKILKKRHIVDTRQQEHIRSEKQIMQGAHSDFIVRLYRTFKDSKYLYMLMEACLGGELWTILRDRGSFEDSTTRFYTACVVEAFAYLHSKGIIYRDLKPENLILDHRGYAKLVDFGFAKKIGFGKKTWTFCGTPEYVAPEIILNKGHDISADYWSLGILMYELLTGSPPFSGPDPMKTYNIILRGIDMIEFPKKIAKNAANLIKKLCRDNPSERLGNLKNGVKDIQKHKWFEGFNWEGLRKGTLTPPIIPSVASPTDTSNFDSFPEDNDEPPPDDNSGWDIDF

[2] = target: T1, cGMP-dependent protein kinase 1 (Homo sapiens); conditions: at 10 µM
[3] = target: T1, cGMP-dependent protein kinase 1 (Homo sapiens); conditions: at 1 µM; remark: listed apart in the source
[4] = target: T1, cGMP-dependent protein kinase 1 (Homo sapiens); conditions: at 10 µM; remark: listed apart in the source
[5] = target: T2, MAP kinase-activated protein kinase 5 (Homo sapiens) (UniProt Q8IW41); conditions: at 1 µM
T2 sequence (whole entry): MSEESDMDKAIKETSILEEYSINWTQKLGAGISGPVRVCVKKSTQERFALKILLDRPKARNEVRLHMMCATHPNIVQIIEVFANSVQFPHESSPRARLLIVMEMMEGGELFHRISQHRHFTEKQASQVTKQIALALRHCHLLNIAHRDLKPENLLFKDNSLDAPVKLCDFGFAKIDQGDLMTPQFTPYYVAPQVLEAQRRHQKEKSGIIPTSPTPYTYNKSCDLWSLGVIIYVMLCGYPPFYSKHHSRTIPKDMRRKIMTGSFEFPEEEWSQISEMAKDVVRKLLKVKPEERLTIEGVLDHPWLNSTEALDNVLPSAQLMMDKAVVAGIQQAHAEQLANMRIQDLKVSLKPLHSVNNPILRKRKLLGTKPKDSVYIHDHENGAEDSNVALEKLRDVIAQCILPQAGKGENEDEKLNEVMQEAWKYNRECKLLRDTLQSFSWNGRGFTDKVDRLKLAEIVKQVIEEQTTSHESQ

[6] = target: T2, MAP kinase-activated protein kinase 5 (Homo sapiens); conditions: at 10 µM
[7] = target: Serine/threonine-protein kinase N2 (Homo sapiens) (UniProt Q16513); conditions: at 1 µM
Serine/threonine-protein kinase N2 (Homo sapiens), sequence (Q16513 whole entry, looked up): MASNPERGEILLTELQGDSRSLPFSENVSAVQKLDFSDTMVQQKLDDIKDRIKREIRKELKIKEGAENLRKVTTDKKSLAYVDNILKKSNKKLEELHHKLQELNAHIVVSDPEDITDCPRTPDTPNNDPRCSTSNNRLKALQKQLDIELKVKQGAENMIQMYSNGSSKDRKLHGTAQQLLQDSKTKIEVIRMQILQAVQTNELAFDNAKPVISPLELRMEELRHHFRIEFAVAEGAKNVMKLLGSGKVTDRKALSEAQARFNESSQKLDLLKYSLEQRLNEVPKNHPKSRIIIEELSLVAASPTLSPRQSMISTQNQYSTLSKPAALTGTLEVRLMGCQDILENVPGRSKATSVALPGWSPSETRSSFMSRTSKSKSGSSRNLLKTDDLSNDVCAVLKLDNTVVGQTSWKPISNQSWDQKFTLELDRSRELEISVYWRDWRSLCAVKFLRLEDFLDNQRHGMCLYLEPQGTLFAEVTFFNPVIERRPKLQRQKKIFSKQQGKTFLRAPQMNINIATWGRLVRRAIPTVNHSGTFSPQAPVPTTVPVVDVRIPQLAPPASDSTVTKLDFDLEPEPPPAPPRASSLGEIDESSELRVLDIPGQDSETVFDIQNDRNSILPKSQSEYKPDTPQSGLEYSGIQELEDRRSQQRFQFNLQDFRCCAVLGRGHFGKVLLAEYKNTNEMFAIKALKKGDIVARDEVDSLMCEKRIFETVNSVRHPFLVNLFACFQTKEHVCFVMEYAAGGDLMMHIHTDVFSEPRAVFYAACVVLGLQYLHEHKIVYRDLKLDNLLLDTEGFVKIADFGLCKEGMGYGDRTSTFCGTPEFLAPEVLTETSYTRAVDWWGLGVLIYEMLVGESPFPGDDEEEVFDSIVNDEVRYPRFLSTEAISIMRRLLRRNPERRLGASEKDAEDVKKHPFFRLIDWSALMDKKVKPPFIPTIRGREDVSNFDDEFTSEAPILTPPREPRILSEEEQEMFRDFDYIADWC

[8] = target: Serine/threonine-protein kinase N2 (Homo sapiens) (UniProt Q16513); conditions: at 10 µM
[9] = target: Tyrosine-protein kinase FRK (Homo sapiens) (UniProt P42685); conditions: at 1 µM
Tyrosine-protein kinase FRK (Homo sapiens), sequence (P42685 whole entry, canonical isoform): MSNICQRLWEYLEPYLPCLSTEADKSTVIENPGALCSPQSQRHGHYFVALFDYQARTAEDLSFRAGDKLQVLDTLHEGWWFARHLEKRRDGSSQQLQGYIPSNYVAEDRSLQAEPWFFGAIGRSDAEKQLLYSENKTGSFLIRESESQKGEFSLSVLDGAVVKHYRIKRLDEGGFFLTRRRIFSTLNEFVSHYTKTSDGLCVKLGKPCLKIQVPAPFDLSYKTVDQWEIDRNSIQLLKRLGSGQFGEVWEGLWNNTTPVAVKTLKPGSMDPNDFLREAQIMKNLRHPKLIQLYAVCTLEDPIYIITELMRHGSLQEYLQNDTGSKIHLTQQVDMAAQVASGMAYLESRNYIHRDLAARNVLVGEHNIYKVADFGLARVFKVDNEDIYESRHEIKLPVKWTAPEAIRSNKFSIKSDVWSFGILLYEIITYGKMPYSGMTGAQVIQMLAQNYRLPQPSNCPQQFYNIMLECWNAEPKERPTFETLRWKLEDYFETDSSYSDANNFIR

[10] = target: Tyrosine-protein kinase FRK (Homo sapiens) (UniProt P42685); conditions: at 10 µM
[11] = target: T3, Phosphorylase b kinase gamma catalytic chain, liver/testis isoform (Homo sapiens) (UniProt P15735); conditions: at 1 µM
T3 sequence (whole entry): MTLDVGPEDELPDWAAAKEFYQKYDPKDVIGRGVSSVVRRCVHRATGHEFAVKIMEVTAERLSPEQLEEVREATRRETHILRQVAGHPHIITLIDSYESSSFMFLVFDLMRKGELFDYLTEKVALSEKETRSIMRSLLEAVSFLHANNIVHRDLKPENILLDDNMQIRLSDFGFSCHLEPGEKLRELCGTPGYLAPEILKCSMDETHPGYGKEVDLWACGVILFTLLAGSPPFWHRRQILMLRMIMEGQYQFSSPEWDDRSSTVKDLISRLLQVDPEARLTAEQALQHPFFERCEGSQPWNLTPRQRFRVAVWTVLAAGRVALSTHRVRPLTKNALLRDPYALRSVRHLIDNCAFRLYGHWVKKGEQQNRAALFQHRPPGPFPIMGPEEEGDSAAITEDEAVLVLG

[12] = target: T3, Phosphorylase b kinase gamma catalytic chain, liver/testis isoform (Homo sapiens); conditions: at 10 µM
[13] = target: Serine/threonine-protein kinase pim-1 (Homo sapiens) (UniProt P11309); conditions: at 1 µM
Serine/threonine-protein kinase pim-1 (Homo sapiens), sequence (P11309 whole entry, looked up): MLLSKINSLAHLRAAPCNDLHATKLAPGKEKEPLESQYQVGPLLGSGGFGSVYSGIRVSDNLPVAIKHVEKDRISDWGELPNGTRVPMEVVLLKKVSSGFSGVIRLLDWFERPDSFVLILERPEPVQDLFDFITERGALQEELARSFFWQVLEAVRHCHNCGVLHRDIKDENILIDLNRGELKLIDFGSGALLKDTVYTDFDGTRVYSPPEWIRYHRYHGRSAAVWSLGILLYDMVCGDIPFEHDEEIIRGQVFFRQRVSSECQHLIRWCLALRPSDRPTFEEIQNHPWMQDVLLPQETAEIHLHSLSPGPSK

[14] = target: Serine/threonine-protein kinase pim-1 (Homo sapiens) (UniProt P11309); conditions: at 10 µM
[15] = target: Serine/threonine-protein kinase pim-2 (Homo sapiens) (UniProt Q9P1W9); conditions: at 1 µM
Serine/threonine-protein kinase pim-2 (Homo sapiens), sequence (Q9P1W9 whole entry, looked up): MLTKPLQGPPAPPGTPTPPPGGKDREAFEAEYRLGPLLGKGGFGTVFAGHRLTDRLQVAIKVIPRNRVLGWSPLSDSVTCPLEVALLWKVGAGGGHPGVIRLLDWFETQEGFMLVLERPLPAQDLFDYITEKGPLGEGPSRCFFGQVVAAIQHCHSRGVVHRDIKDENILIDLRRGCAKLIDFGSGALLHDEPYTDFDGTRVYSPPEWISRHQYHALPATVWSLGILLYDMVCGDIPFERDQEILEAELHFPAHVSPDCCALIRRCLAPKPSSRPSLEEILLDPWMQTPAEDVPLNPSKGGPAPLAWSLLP

[16] = target: Serine/threonine-protein kinase pim-2 (Homo sapiens) (UniProt Q9P1W9); conditions: at 10 µM
[17] = target: Serine/threonine-protein kinase pim-3 (Homo sapiens) (UniProt Q86V86); conditions: at 1 µM
[18] = target: Serine/threonine-protein kinase pim-3 (Homo sapiens) (UniProt Q86V86); conditions: at 10 µM
[19] = target: Serine/threonine-protein kinase PLK1 (Homo sapiens) (UniProt P53350); conditions: at 1 µM
Serine/threonine-protein kinase PLK1 (Homo sapiens), sequence (P53350 whole entry): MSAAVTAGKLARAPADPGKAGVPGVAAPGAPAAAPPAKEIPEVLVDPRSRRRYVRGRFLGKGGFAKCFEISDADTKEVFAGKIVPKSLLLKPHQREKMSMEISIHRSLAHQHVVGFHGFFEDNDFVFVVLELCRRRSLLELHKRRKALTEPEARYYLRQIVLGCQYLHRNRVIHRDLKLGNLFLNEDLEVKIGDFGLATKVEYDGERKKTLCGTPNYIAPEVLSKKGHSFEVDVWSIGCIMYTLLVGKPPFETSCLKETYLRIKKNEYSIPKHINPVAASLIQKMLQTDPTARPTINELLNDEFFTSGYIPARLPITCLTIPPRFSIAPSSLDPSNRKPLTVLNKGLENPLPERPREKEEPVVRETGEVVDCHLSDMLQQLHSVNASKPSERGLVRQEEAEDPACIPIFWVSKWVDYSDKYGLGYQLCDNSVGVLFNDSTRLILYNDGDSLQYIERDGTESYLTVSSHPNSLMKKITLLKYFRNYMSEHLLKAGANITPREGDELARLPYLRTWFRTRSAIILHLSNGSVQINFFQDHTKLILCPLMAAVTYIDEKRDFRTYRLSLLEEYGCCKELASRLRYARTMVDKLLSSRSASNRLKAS

[20] = target: Serine/threonine-protein kinase PLK1 (Homo sapiens) (UniProt P53350); conditions: at 10 µM

SMILES	residual activity [1] [%]	residual activity [2] [%]	residual activity [3] [%]	residual activity [4] [%]	residual activity [5] [%]	residual activity [6] [%]	residual activity [7] [%]	residual activity [8] [%]	residual activity [9] [%]	residual activity [10] [%]	residual activity [11] [%]	residual activity [12] [%]	residual activity [13] [%]	residual activity [14] [%]	residual activity [15] [%]	residual activity [16] [%]	residual activity [17] [%]	residual activity [18] [%]	residual activity [19] [%]	residual activity [20] [%]
COc1ccc(CNc2nc(N(CCO)CCO)nc3c2ncn3C(C)C)cc1	93	101	109	101	100	102	104	77	95	87	122	88	87	69	134	130	87	88	69	58
O=[N+]([O-])c1ccc(-c2nc(-c3ccc(F)cc3)c(-c3ccncc3)[nH]2)cc1	98	103	105	92	112	107	119	93	57	60	98	91	99	85	127	139	86	95	88	80
O=C1c2ccccc2-[n+]2ccc3c([nH]c4ccccc43)c21	94	116	83	75	119	124	86	92	95	92	108	99	110	91	144	130	81	74	75	74
O=C1NC(=O)c2cc(Nc3ccc(F)cc3)c(Nc3ccc(F)cc3)cc21	98	97	92	73	74	39	90	84	83	41	93	86	49	11	91	31	94	93	95	69
Cc1nc(-c2ccccc2)c(-c2ccncc2)o1	93	80	115	90	110	115	99	76	1	2	109	95	78	60	121	117	93	99	92	93
NC(=O)c1ccc2[nH]c(-c3ccc(Oc4ccc(Cl)cc4)cc3)nc2c1	99	105	105	77	91	67	101	90	94	106	89	80	121	116	108	119	83	83	75	69
Cc1nc2cc3nc(-c4cccs4)cnc3cc2n1C	117	96	99	103	81	56	97	100	99	76	94	111	100	101	90	121	101	102	118	85
C[C@@H](N)[C@H]1CC[C@H](C(=O)Nc2ccncc2)CC1	77	31	73	30	112	102	16	4	98	97	101	93	126	115	118	121	98	99	107	105
COc1cc2ncnc(Nc3ccc(O)c(Br)c3)c2cc1OC	94	76	70	47	77	70	87	61	35	5	97	94	66	29	78	66	87	70	64	54
O=C1Nc2ccccc2/C1=C1/Nc2ccccc2/C1=N\OCCC(O)CO (stereo unspecified)	56	19	44	9	–	27	76	53	11	1	21	5	58	11	98	44	75	64	72	75
Cc1cc2ncc(-c3ccccc3)nc2cc1C	110	130	83	94	101	73	102	107	105	88	94	101	97	84	126	–	100	96	81	75
O=C1NC(=O)c2c1c1c3ccccc3[nH]c1c1[nH]c3cc(Br)ccc3c21	99	113	92	83	105	106	87	84	94	90	114	71	28	13	27	6	29	14	90	90
COc1cc2ncnc(Nc3ccc(NC(=O)c4ccccc4)cc3)c2cc1OC	105	99	90	–	105	76	–	–	109	76	101	–	88	96	85	–	107	99	105	–
O=C(Nc1cccc(Nc2cc(Nc3cccc(C(F)(F)F)c3)ncn2)c1)C1CC1	117	100	81	88	110	24	93	93	101	73	86	98	112	–	88	108	93	102	99	91

— ChEMBL document CHEMBL2218924, “A broad activity screen in support of a chemogenomic map for kinase signalling research and drug discovery” (Biochem J, 2013)
